From PubChem
The list is not random: actives were taken first. Their share in the collection is about 18%.
DT40 TDP1 CPT – qHTS for Inhibitors of human tyrosyl-DNA phosphodiesterase 1 (TDP1): qHTS in cells in presence of CPT; chicken DT40 Tdp1-/-;hTDP1 cells + 20 nM CPT, ATP luminescence, 48 h; Potency, µM (series often up to 46.2 µM), inactives show at the highest dose activity change, negative = growth inhibition, actives largely listed as inhibitors; 12% of 420,000 active; AID 686979, 2013; also: potency is read from the fitted curve at half-maximal effect; nearly all actives have a fitted effect of over 55% in size
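Chicken DT40 Tdp1-/- cells stably complemented with human TDP1 were seeded at 400 cells/well in medium containing 20 nM camptothecin, exposed to pin-transferred compounds, and grown at 37 °C for at least 48 hr. Viability was read as ATP luminescence.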
IL-1B inflam inh – qHTS for Inhibitors of Inflammasome Signaling: IL-1-beta AlphaLISA Primary Screen; activity change, % at 57.5 µM; THP-1 LPS/ATP IL-1B secretion, AlphaLISA, 16 h; active compounds read low; 4.7% of 360,000 active; in the data active = activity change below about -50%; inconclusive = mostly about -30% to -49%
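Secreted IL-1B measured by AlphaLISA bead assay after 16 h compound exposure of THP-1 cells; compounds (final up to 57.5 uM) added 1 h before LPS (250 ng/mL) and ATP (1.25 mM) stimulation; lower signal means less secretion.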
Six1-Eya2 inh – qHTS Assay for Inhibitors of the Six1/Eya2 Interaction; AlphaScreen GST-Six1/His-Eya2 binding, biochemical; active compounds read low; activity change, % (concentration not given with the values); 0.56% of 360,000 active; AID 651725, 2012; in the data active = activity change below about -65%; inconclusive = mostly about -30% to -63%
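Six1/Eya2 binding was read as AlphaScreen signal after compounds were pinned into GST-Six1 plus His-tagged Eya2 (5X stock 250/500 nM) in pH 8.0 Tris/NaCl/TCEP buffer, beads added, then incubated 1 h, 37 C, dark.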
TDP1 inh – qHTS Assay for Inhibitors of Tyrosyl-DNA Phosphodiesterase (TDP1). Tyrosyl-DNA phosphodiesterase 1 (Homo sapiens), Q9NUW8. AID 485290, 2010. Potency, µM (series often up to 130 µM), for the others: at the top dose activity change, negative = inhibition, actives largely listed as inhibitors. 0.28% of 350,000 active. recombinant TDP1, AlphaScreen DNA substrate cleavage; also: potency is read from the fitted curve at half-maximal effect; nearly all actives have a fitted effect of over 40% in size
Target sequence (Q9NUW8 whole entry, looked up): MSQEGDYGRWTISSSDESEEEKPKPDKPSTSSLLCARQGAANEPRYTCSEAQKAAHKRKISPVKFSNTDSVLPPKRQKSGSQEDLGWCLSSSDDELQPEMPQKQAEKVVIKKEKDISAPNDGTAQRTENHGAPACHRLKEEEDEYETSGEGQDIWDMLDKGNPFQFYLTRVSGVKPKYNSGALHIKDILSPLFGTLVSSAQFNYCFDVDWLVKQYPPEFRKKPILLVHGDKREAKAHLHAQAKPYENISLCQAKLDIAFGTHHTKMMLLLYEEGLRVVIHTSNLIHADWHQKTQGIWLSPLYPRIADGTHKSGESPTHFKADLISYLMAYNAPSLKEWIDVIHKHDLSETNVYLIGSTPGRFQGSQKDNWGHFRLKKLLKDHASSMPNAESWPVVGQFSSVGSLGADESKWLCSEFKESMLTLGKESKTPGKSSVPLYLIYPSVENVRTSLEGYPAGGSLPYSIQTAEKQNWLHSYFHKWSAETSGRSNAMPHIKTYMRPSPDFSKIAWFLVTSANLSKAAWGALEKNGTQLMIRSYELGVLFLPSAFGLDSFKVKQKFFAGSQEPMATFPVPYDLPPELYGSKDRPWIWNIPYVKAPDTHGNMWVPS
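AlphaScreen read-out: signal falls as enzyme removes the 3' tyrosine-FITC from a 5'-biotinylated DNA oligo (15 nM, 5 min, RT). Enzyme was E. coli-made recombinant Tdp1 at 1 nM, exposed to compound for 15 min beforehand; beads 10 ug/ml, 10 min.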
DT40 TDP1 no CPT – qHTS for Inhibitors of human tyrosyl-DNA phosphodiesterase 1 (TDP1): qHTS in cells in absence of CPT; DT40 Tdp1-/- hTDP1 cells, no CPT, ATP luminescence, 48 h; Potency, µM (doses to about 46.2 µM), for inactives: at the top dose activity change, negative = growth inhibition, actives largely listed as inhibitors; 15% of 420,000 active; also: potency is read from the fitted curve at half-maximal effect; nearly all actives have a fitted effect of over 55% in size
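Luminescent ATP content (CellTiter-Glo) served as the growth readout. Knockout chicken DT40 cells expressing human TDP1 were exposed to compounds without camptothecin for a minimum 48 hr at 37 °C.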
CtBP-E1A inh – qHTS Assay for Inhibitors of the CtBP/E1A Interaction. AlphaScreen GST-E1A/His-CtBP binding, 1536-well; active compounds read low. activity change, % (test concentration not listed). CtBP / adenovirus E1A interaction (AlphaScreen). 0.49% of 340,000 active; in the data active = activity change below about -65%; inconclusive = mostly about -30% to -63%
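Protein mix (5X: 125 nM each GST-E1A, His-CtBP) was incubated with pinned compound 2 h at 37 deg C in dark, in 50 mM Tris pH 8.0 buffer with 300 mM NaCl. Glutathione donor and nickel acceptor beads followed; AlphaScreen signal read after 1 h.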
* = called active by the depositor; ? = inconclusive; · = no result shown; [ ] = another dose, or the depositor's remark. Unless noted, calls follow the shape of the dose curve; as a rule, active = well fitted curve in the direction sought with a large enough effect; inconclusive = small, poorly fitted or top-dose-only effect, or another doubt; inactive = no such curve, though single readings can be large; an effect the other way counts as inactive or inconclusive. % is scaled to controls: 0 for no effect and ±100 for the full control effect.

SMILES	DT40 TDP1 CPT	IL-1B inflam inh	Six1-Eya2 inh	TDP1 inh	DT40 TDP1 no CPT	CtBP-E1A inh
Cc1onc(-c2ccccc2Cl)c1C(=O)N(Cc1nc(-c2ccccc2)no1)C1CCCCC1	?	7	-5	-2%	18µM*	-3
Cc1ncc(CO)c(/C=N/Nc2ccc(C(F)(F)F)cn2)c1O	4.1µM*	63	-75*	9%	3.7µM*	-96*
O=C(NC(=S)Nc1ccc(CN2CCOCC2)cc1)c1ccc([N+](=O)[O-])cc1Cl	1%	1	-2	0%	26µM*	-20
Cn1c(SCc2ccccc2Br)nc2ccccc2c1=O	?	58	11	-7%	?	·
Cc1ccc(-n2[nH]c(C)c(/C=N/n3c(C)nc4ccccc4c3=O)c2=O)cc1	6.5µM*	37	-15	11%	23µM*	-17
COc1ccc(/C=N/N2CCN(C3c4ccccc4-c4ccccc43)CC2)cc1O	?	-26	-28	9%	18µM*	-4
O=c1cc(-c2ccccc2)[nH]c2ccc(F)cc12	0.92µM*	79	2	4%[234 µM]	0.52µM*	7
COc1ccc2c(c1)OC[C@H]1[C@H]2N2C(=O)c3cc(F)ccc3NC(=O)[C@@]2(C)[C@H]1c1ccccc1	?	-62*	-9	2%	18µM*	-4
CCN(c1ccccc1)S(=O)(=O)c1ccc(Cl)c(C(=O)Nc2ccncc2)c1	?	4	1	·	12µM*	1
O=S(=O)(c1ccc(C(F)(F)F)cc1)N1CCN(CCOc2ccccc2)CC1	-14%	-17	3	-42%	-16%	10
C[C@@H](C(=O)Nc1cc(C(F)(F)F)ccc1N1CCOCC1)N1C(=O)C2CC=CCC2C1=O (some centres not stated)	-1%	1	-2	·	-1%	3
COc1ccc2c(Sc3ccccc3)c(C(=O)NCCCN3CCCCC3)[nH]c2c1	?	·	·	9%	18µM*	·
CCOc1ccc(NC(=O)CC(C)S(=O)(=O)c2ccc3c(c2)NC(=O)CO3)cc1 (configuration not stated)	-28%	0	2	0%	0%	5
CCOC(=O)N1CCN(Cc2nc3cc(NC(=O)c4ccccc4Cl)ccc3n2C(C)C)CC1	1.5µM*	·	·	1%	1.5µM*	·
OCCC1CN(Cc2ccc(F)cc2Cl)CCN1CCc1ccccc1 (configuration not stated)	-16%	?	-2	3%	?	-8
COc1ccc(CNC(=S)Nc2cc(C)cc(C)c2)cc1	?	-25	-7	5%	?	-6
O=C(NNC1=C(C(=O)C(F)(F)F)CCC1)c1cccc(Cl)c1	5.8µM*	73	-5	5%	6.5µM*	0
COc1ccc(C(=O)NCCn2cc(SCC(=O)Nc3ccccc3)c3ccccc32)cc1OC	?	·	·	10%	?	·
Cc1cccc(N2CCN(C(=O)CN3C(=O)COc4ccc(S(=O)(=O)N5CCOCC5)cc43)CC2)c1C	·	·	·	1%	·	·
COC(=O)c1ccc(CSc2nnc3nc(C)cc(C)n23)cc1	?	30	-7	-8%	-29%	0
CCOc1ccccc1NC(=O)C1=C(C)Nc2ncnn2C1c1ccccn1 (configuration not stated)	-1%	·	·	3%	0%	·
Cc1ccc(NC(=O)c2nc(S(=O)(=O)Cc3ccccc3F)ncc2Cl)cc1	1.3µM*	·	·	·	0.89µM*	·
COc1ccccc1C(CNC(=O)C1CC(=O)N(Cc2ccccc2)C1)N1CCCC1 (configuration not stated)	-2%	-8	3	1%	4.6µM*	·
